In ChEMBL document CHEMBL3988442, “University of Dundee, Small-Polar-MMV Screening Library” (2021):
About 900 (1.7%) of roughly 53,000 compounds showed an effect of 50% or more. Shown is part of a subset that was picked to be rich in strong results.

What follows are molecules tested on Mycobacterium tuberculosis (assay: Cornell - Phenotypic assay to identify agents that inhibit growth of Mycobacterium tuberculosis). Details: 10 mM as filed; unlikely as a test dose.
Type: functional
Parameters: scale not given: direction of the effect not stated beside the values

SMILES	Percent Effect
NC(=O)c1cc2c(nc1Oc1ccccc1CN1CCCCC1)CCC2	23.43%
COc1ccc(OC)c(CN(Cc2ccco2)Cc2[nH]cnc2C)c1.O=C(O)CC(O)(CC(=O)O)C(=O)O	50.25%
CC(C)CCN1C[C@H]2C[C@H](C(=O)Nc3cccnc3)[C@@H](C1)O2.O=C(O)C(F)(F)F.O=C(O)C(F)(F)F	18.07%
COC(=O)C1=NN2C(=NS(=O)(=O)c3ccccc32)N1	46.07%
CCN(C)C(=O)c1cc(-c2cn(C(C)C)cn2)n2ccccc12	-58.24%
Cc1ccc(NC2CCN(C(=O)Cc3cccs3)CC2)nn1	-3.843%
Cc1csc(C2(NCc3csc(C4CC4)n3)CCCC2)n1	19.76%
Cc1cc(C)n(C2CN(CC(=O)N(C)Cc3ccco3)C2)n1	-1.246%
COc1cccc(N2CCN(C(=O)COc3c(C)occc3=O)CC2)c1	16.48%
CCCS(=O)(=O)N1CCCC(c2nc(-c3ccccc3)c[nH]2)C1 (stereo unspecified)	56.46%
CCCC(=O)N(CCCN1CCOCC1)c1nc2c(C)ccc(Cl)c2s1.Cl	110.2%
Cc1cnc(CN(C)C2CCN(Cc3sc(C)nc3C)C2)o1 (stereo unspecified)	-24.44%
COc1ccnc(N2Cc3cnc(C(C)(C)C)nc3C2)n1	15.27%
CC(C)NC(=O)c1csc(NC2CC2)n1	29.51%
NCCc1nc(N(Cc2cncs2)C2CC2)c2ccccc2n1	-19.06%
COCc1nc(CNc2cccc(-c3ncon3)c2)cs1	-0.7134%
CC(C)C(=O)N1CCC(c2nc3ccccn3c2NC(C)(C)C)CC1	44.44%
Cc1cnn(C2CN(Cc3nnc(-c4ccccc4Cl)o3)C2)c1	-48.85%
CCOc1c(Br)cc(C2C3=C(COC3=O)Nc3[nH]nc(C)c32)cc1OC (stereo unspecified)	33.99%
CCc1ccc(C(COC)NC(=O)c2ccsc2)o1 (stereo unspecified)	37.56%
Cc1nn(CC(C)C)c(N(C)C)c1CNCc1ccnn1C	-14.58%
CC(C)OCCC(=O)NCCc1csc(N2CCCC2)n1	-16.85%
CC(C)c1nc(N2CCC(N3CCCC(O)C3)CC2)c2cnn(C)c2n1 (stereo unspecified)	28.63%
O=C(CN1CCc2sccc2C1)Nc1ccnc2ccnn12	105.2%
Cc1cnc(N2CCC3(CC(=O)N(Cc4csc(C)n4)C3)C2)nc1.O=C(O)C(F)(F)F (stereo unspecified)	10.64%
O=C(NCCCO)Nc1cnc2cc(Cl)ccc2c1O	81.69%

SMILES	Percent Effect
COc1ccc(C)cc1NC(=O)c1coc(C)n1	8.355%
Cc1cc(NC(=O)c2nc(N3CCCC3)ncc2Cl)nc(C(C)C)n1	24.2%
CNC(=O)CN1CCOCC12CCN(C(=O)c1ccc(C)cc1)CC2.O=C(O)C(F)(F)F	15.73%
CC[C@H]1N(CC2CCC2)CCC[C@]12CCC(=O)N2Cc1ccncc1.O=C(O)C(F)(F)F.O=C(O)C(F)(F)F	23.16%
Cc1cnc(-c2nc(O)c3c(n2)CN(C(=O)C2CCCC2)CC3)cn1	-5.983%
O=C(c1cc(C2CC2)on1)N1CCC(Oc2ncccc2Br)CC1	83.65%
COc1ccc2nnc(C(=O)NC3CCCC3)nc2c1	60.2%
Cc1nc(N2CCCC2)nc2c1CCN(Cc1nccn1C)CC2.O=C(O)C(F)(F)F	0.1901%
Cc1nc2c(c(C)c1CC(=O)Nc1ccnn1C(C)C)c(=O)[nH]n2C	-6.05%
c1ccc2sc(CN3CCCC3c3noc(C4CC4)n3)nc2c1 (stereo unspecified)	50.21%
O=C(c1ccco1)N1CCO[C@@H]2CN(c3ccccc3)CC[C@@H]2C1	17.14%
COc1cccc(S(=O)(=O)N2CCOC(C)(C(N)=O)C2)c1 (stereo unspecified)	8.35%
CCOc1ccc(Cl)cc1C1CCCN1.Cl (stereo unspecified)	-3.998%
COc1ccc(OCc2cc(C(=O)N3CC=CC3)n[nH]2)c(Cl)c1	40.41%
CC(C)c1nc(N2CCC(N3CCCCCC3)CC2)c2cnn(C)c2n1	30.23%
CSc1nnc(N(CCC#N)CCC#N)s1	7.045%
Cc1nn(C)c2nc(NC3CCNCC3)sc12	23.18%
Clc1ccccc1-c1nc(CNC2CCc3ncnn3C2)co1 (stereo unspecified)	-41.84%
Cc1ncsc1CNc1cccc(OCCN2CCCC2)c1	16.77%
CC(NCc1cc(F)ccc1F)c1ccc(OCC(=O)NC2CC2)cc1 (stereo unspecified)	-52.24%
Cl.Cl.Clc1cccc(C[C@@H]2NCCC[C@@H]2Nc2cccc(Cl)c2)c1	108.9%
CN(C)Cc1cccc(-c2cccnc2C(=O)NCc2ccco2)c1	0.1793%
NCCc1n[nH]c(=O)n1-c1cccc(Cl)c1Cl	-33.73%
CN1CCN(C(=O)c2cc(-c3ccco3)cs2)CC1	25.84%
Cl.Cn1cncc1CN1CCc2nc3sccc3c(=O)n2CC1	43.45%
